Measurements published in PubChem BioAssay (Tox21).
Results filed as inconclusive are left out. A call without a number means that no potency is given here. Values without a mark were called inactive. The source made the active and inactive calls. Unless noted, calls come from the whole dose curve; as a rule, active = well fitted curve in the direction sought with a large enough effect in the repeat runs; inconclusive = weak or mixed curves; inactive = no such curve, though single readings can be large; an effect the other way counts as inactive or inconclusive.

Experiments:
[1] = qHTS assay to identify small molecule agonists of the vitamin D receptor (VDR) signaling pathway - cell viability counter screen (AID 743224); note: nearly all actives have a fitted effect of over 50% in size; note: potency is the fitted concentration of half-maximal effect
Procedure, shortened: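 Cells: VDR-bla, 2,000/well, settled 4 h. Treatment: compounds in DMSO, 16 h, 37C/5% CO2. Readout: CellTiter-Glo luminescence after 30 min RT.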

[2] = qHTS assay to identify small molecule antagonists of the vitamin D receptor (VDR) signaling pathway - cell viability counter screen (AID 743225); note: nearly all actives have a fitted effect of over 50% in size; note: potency is the fitted concentration of half-maximal effect
Procedure, shortened: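 Same-well multiplex: following 16 h treatment of HEK 293T cells carrying a UAS-driven beta-lactamase reporter with compound and agonist (3 nM final), and a 2 h FRET substrate step, CellTiter-Glo was added and luminescence read after 30 min.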

[3] = qHTS assay to identify small molecule agonists of the NFkB signaling pathway (AID 1159509; active = well fitted curve in the direction sought with a large enough effect in the signal ratio in the repeat runs, not every such curve was filed as active; the % refers to the signal ratio; note: series mostly up to about 61 µM)
Procedure, shortened: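 Pathway activation was measured in ME-180 cells stably expressing beta-lactamase under NF-kB response element control. Substrate cleavage was read as the 460/530 nm emission shift after 5 hr compound incubation.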

[4] = qHTS assay to identify small molecule agonists of the NFkB signaling pathway - cell viability counter screen (AID 1159515; calls by dose curve; note: series mostly up to about 61 µM; nearly all actives have a fitted effect of over 55% in size)
Procedure, shortened: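 Cells are seeded (2,000 NFkB-bla ME-180 per well), rested overnight, and dosed with DMSO-dissolved compounds for 5 hr at 37 C. Viability is then read by CellTiter-Glo luminescence after 30 min at room temperature.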

[5] = qHTS assay to identify small molecule agonists of the endoplasmic reticulum stress response signaling pathway (AID 1159516; active = well fitted activation curve with a large enough effect in the signal ratio in the repeat runs, not every such curve was filed as active; the % refers to the signal ratio)
Procedure, shortened: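 Cells are seeded at 1,500 per well and incubated overnight. Compounds in DMSO are added for 5 hr at 37 C, then beta-lactamase FRET substrate for 2 hr at room temperature, and fluorescence at 460 and 530 nm is measured.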

[6] = qHTS assay to identify small molecule agonists of the endoplasmic reticulum stress response signaling pathway - cell viability counter screen (AID 1159517; calls by dose curve;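 note: HeLa cells carrying an ER stress response element beta-lactamase reporter; series mostly up to about 61 µM; nearly all actives have a fitted effect of over 50% in size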)
Procedure, shortened: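 ESRE-bla HeLa cells (1,500/well) were plated overnight at 37 C and exposed to compounds for 5 hr. After the 2 hr beta-lactamase substrate read, CellTiter-Glo went into the same wells, and luminescence was read after 30 min at room temperature.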

[7] = qHTS assay to identify small molecule antagonists of the retinoid-related orphan receptor gamma (ROR-gamma) signaling pathway - cell viability counter screen (AID 1159520); note: nearly all actives have a fitted effect of over 50% in size
Procedure, shortened: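 Cytotoxicity was read from cellular ATP (CellTiter-Glo luminescence) after 16 hr at 37 C with 1 uM doxycycline induction. The inducer was added 2 hr after compound transfer to Tet-on ROR gamma CHO cells.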

[8] = qHTS assay to identify small molecule agonists of the AP-1 signaling pathway (AID 1159526; calls by dose curve)
[9] = qHTS assay to identify small molecule agonists of the RXR signaling pathway - cell viability counter screen (AID 1159529); note: nearly all actives have a fitted effect of over 50% in size; note: potency is the fitted concentration of half-maximal effect
Procedure, shortened: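 Counter screen: CellTiter-Glo luminescence. Cells: RXR-alpha-UAS-bla HEK 293T. Medium: 2% charcoal-stripped FBS. Treatment: 16 h, 37 C. Reagent incubation: 30 min, RT.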

[10] = qHTS assay to identify small molecule antagonists of the retinoid acid receptor (RAR) signaling pathway - cell viability counter screen (AID 1159551); note: nearly all actives have a fitted effect of over 35% in size
Procedure, shortened: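 Cells (C3RL4) are plated, incubated overnight, dosed with compound in DMSO, then given retinol at 1 uM final. After 6 h at 37 C, CellTiter-Glo is added and luminescence read following 30 min at room temperature.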

[11] = qHTS assay to identify small molecule antagonists of the retinoic acid receptor (RAR) signaling pathway (AID 1159552; note: nearly all actives have a fitted effect of over 50% in size; note: potency is the fitted concentration of half-maximal effect)
Procedure, shortened: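 Antagonism of retinol-induced RARE reporter activity was measured in C3RL4 cells. Exposure to compounds and 1 uM final retinol lasted 6 hr at 37 C, with luminescence as endpoint.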

[12] = qHTS assay to identify small molecule agonists of the retinoic acid receptor (RAR) signaling pathway (AID 1159553); note: potency is the fitted concentration of half-maximal effect
Procedure, shortened: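 Seed C3RL4 reporter cells at 1,000 per well and incubate overnight at 37 C. Add compounds in DMSO, incubate 6 hr. Add luciferase reagent, wait 30 min at room temperature, read luminescence.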

[13] = target: Retinoic acid receptor RXR-alpha (Homo sapiens) (UniProt P19793); test: qHTS assay to identify small molecule agonists of the RXR signaling pathway (AID 1159527; calls by dose curve; note: nearly all actives have a fitted effect of over 35% in size)
Procedure, shortened: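 Compounds in DMSO were added to RXR-alpha-UAS-bla HEK 293T cells kept in 2% charcoal-stripped serum, and incubated 16 hr at 37 C with 5% CO2. Reporter signal came from a 2 hr B/G FRET substrate step.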

[14] = target: Nuclear receptor ROR-gamma (Homo sapiens) (UniProt P51449); test: qHTS assay to identify small molecule antagonists of the retinoid-related orphan receptor gamma (ROR-gamma) signaling pathway (AID 1159521; note: nearly all actives have a fitted effect of over 50% in size; note: potency is the fitted concentration of half-maximal effect)
Procedure, shortened: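 Inducible-expression reporter assay: doxycycline (1 uM final) switched on RORγ in CHO cells bearing a ROR response element-luciferase construct, with test compounds present from 2 h beforehand. Decreased luminescence after 16 h defined antagonist activity.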

[15] = qHTS assay to identify small molecule agonists of the AP-1 signaling pathway - cell viability counter screen (AID 1159525; calls by dose curve; note: nearly all actives have a fitted effect of over 55% in size)
Procedure, shortened: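 Intracellular ATP by Cell Titer Glo luminescence (30 min, RT) in the same ME-180 AP-1-bla wells after the 5 h compound exposure at 37 °C. Normalised to tetra n-octyl ammonium bromide and DMSO controls.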

Chain of Retinoic acid receptor RXR-alpha (Homo sapiens) (P19793 whole entry, looked up): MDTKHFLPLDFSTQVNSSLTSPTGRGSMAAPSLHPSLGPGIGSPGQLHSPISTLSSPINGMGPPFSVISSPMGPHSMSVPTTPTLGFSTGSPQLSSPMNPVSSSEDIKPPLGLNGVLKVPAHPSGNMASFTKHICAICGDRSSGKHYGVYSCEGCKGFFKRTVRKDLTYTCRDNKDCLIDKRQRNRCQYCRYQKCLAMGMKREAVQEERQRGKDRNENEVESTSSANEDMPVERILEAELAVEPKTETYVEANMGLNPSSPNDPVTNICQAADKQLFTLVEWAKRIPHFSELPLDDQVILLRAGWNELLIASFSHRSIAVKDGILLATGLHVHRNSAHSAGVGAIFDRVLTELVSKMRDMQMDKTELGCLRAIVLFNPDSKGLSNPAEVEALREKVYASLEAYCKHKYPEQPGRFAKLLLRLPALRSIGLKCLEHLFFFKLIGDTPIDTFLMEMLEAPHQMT

SMILES	Potency [1]	Potency [2]	outcome [3]	outcome [4]	outcome [5]	outcome [6]	Potency [7]	outcome [8]	Potency [9]	Potency [10]	Potency [11]	Potency [12]	Potency [13]	Potency [14]	outcome [15]
CN(C)C(=O)Nc1ccc(Oc2ccc(Cl)cc2)cc1	inactive	inactive	inactive	inactive	inactive	inactive	inactive	inactive	inactive	inactive	inactive	61.1 µM (active)	–	–	–
CCCCCCCC/C=C\CCCCCCCC(=O)OC	inactive	inactive	inactive	inactive	inactive	inactive	inactive	inactive	inactive	inactive	–	–	inactive	–	–
O=C(Nc1ccc([N+](=O)[O-])cc1)Nc1ccc([N+](=O)[O-])cc1	–	inactive	inactive	inactive	inactive	inactive	–	inactive	0.952 µM (active)	inactive	inactive	inactive	–	2.37 µM (active)	–
NC(=O)N(O)[C@@H]1C=C[C@H](Oc2cccc(Oc3ccc(F)cc3)c2)C1	inactive	inactive	inactive	inactive	inactive	inactive	–	–	inactive	inactive	inactive	61.1 µM (active)	–	inactive	inactive
c1cc[c]([Bi]([c]2ccccc2)[c]2ccccc2)cc1	inactive	inactive	inactive	inactive	inactive	inactive	–	–	–	inactive	–	–	–	30.6 µM (active)	inactive
CC[C@H](NC(=O)c1cc(F)ccc1NS(=O)(=O)c1cccc2cccnc12)c1ccccc1	inactive	inactive	inactive	inactive	inactive	inactive	–	–	–	inactive	inactive	inactive	–	10.3 µM (active)	inactive
Nc1nccs1	inactive	inactive	inactive	inactive	inactive	inactive	inactive	inactive	inactive	inactive	–	–	inactive	–	–
O=C(CCCN1CCN(c2ccc(F)cc2)CC1)NC1c2ccccc2CSc2ccccc21 (stereo not drawn)	13.3 µM (active)	23.9 µM (active)	inactive	inactive	inactive	inactive	–	inactive	–	inactive	–	–	–	13.3 µM (active)	inactive
CC1CC(=O)NN=C1c1ccc(NCC(C)(C)NCC(O)COc2cc(Cl)ccc2C#N)cc1 (stereo not drawn)	inactive	inactive	inactive	inactive	inactive	inactive	inactive	–	–	inactive	inactive	inactive	–	–	–
CO[C@@]12[C@H](COC(N)=O)C3=C(C(=O)C(C)=C(N)C3=O)N1C[C@@H]1N[C@@H]12	–	inactive	inactive	inactive	inactive	inactive	–	inactive	inactive	inactive	–	–	–	inactive	inactive
CCCCCCOC(=O)C(C)C	inactive	inactive	inactive	inactive	inactive	inactive	–	inactive	inactive	inactive	inactive	inactive	–	inactive	inactive
CCc1nn(CCCN2CCN(c3cccc(Cl)c3)CC2)c(=O)n1CCOc1ccccc1	inactive	–	inactive	inactive	inactive	inactive	–	inactive	–	inactive	–	–	–	18.8 µM (active)	–
CC(=O)OCC(=O)[C@H]1CC[C@H]2[C@@H]3CCC4=CC(=O)CC[C@]4(C)[C@H]3CC[C@]12C	inactive	inactive	inactive	inactive	inactive	inactive	inactive	inactive	inactive	inactive	–	inactive	–	–	–
C[Si](NC1CCCCC1)(NC1CCCCC1)NC1CCCCC1	inactive	inactive	inactive	inactive	inactive	inactive	inactive	inactive	–	inactive	inactive	inactive	–	–	–
O=C(CCCN1CCC(O)(c2ccc(Br)cc2)CC1)c1ccc(F)cc1	inactive	inactive	inactive	inactive	inactive	inactive	inactive	inactive	inactive	inactive	–	inactive	–	–	–
CC(C)(C)CC(C)(C)c1ccc(OCCO)cc1	38.7 µM (active)	–	inactive	inactive	inactive	inactive	–	inactive	–	inactive	inactive	inactive	–	19.2 µM (active)	–
O=C(CS)OCCOC(=O)CS	inactive	inactive	inactive	inactive	inactive	inactive	–	inactive	–	inactive	27.3 µM (active)	inactive	inactive	inactive	inactive
CCCCCCCCCCCC[N+](C)(C)CCCS(=O)(=O)[O-]	–	inactive	inactive	inactive	inactive	inactive	–	inactive	inactive	inactive	inactive	inactive	–	inactive	inactive
CC(C)c1nnc2ccc(-c3ocnc3-c3cc(F)ccc3F)cn12	inactive	inactive	inactive	inactive	inactive	inactive	inactive	–	inactive	inactive	27.3 µM (active)	inactive	–	–	–
CO[Si](C)(OC)OC	inactive	inactive	inactive	inactive	inactive	inactive	inactive	inactive	inactive	inactive	–	–	inactive	–	–
